These results are taken from PubChem BioAssay AID624133 (Broad Institute, 2012).

Screen size: about 1,600 compounds; about 1,300 (81%) were called active. How the calls were made is not given here. So high a share suggests a set chosen from earlier hits. A selection follows. Results with a measured potency or affinity are listed apart.

This experiment can be described thus: non-specific 3'UTR reporter inhibition in Clone20-Shn3RL – cell-based, Renilla luciferase, cherry-picked, counter-screen for Shn3 inhibitor project, dose response (AID 624133).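 Further: 0% = neutral control wells and -100% = positive control wells.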 Conditions: Clone20-Shn3RL cells, Renilla luciferase luminescence, 24 h; at 35 µM (top of the series) unless noted. (In general: Counterscreens check selectivity or assay interference.)
In the case of `CCn1nnc2cc(C(=O)Nc3cc(Cl)ccc3C)ccc21`, the activity change, negative = inhibition was -11.1%. The result for `CCOC(=O)c1c(C)[nH]c(C(=O)COC(=O)[C@H](C)N2C(=O)C3CCCCC3C2=O)c1C` (some centres not stated) reads -5%.

Consider `O=C(Nc1cccc(-c2ccc(N3CCCCC3)nn2)c1)C(F)(F)F`, for which the activity change, negative = inhibition is -50%. The result for `Nc1c(Br)cc2c(c1Br)C(O)c1ccccc1-2` (configuration not stated) reads 22.2%; that for `CCCOc1ccc2oc(=O)c3c(c2c1)CCCN3C(=O)CN1CCN(c2ncccn2)CC1`, 133%; that for `COc1ccc(CN(C(=O)CSc2nnc(-c3ccc(F)cc3)o2)c2ccc(F)cc2)cc1`, 16.7%.

`CSc1cccc(NS(=O)(=O)c2ccc3c(c2)CCN3C(C)=O)c1`: the activity change, negative = inhibition was 400%. The result for `COc1cc(SC)ccc1C(=O)Nc1nc2ccccc2[nH]1` reads -90%; that for `Cc1cccc(CSc2cccc3cccnc23)c1`, 49.1%; that for `O=C(NCc1ccccc1C(F)(F)F)c1cccc2c1C(=O)c1ccc(N3CCC(N4CCCCC4)CC3)cc1S2(=O)=O`, -33.6%. Next, `CC(C)n1c(/C=C/[C@@H](O)C[C@@H](O)CC(=O)O)c(-c2ccc(F)cc2)c2ccccc21`: -100%; `O=c1cc(-c2ccc(O)cc2)oc2ccc3ccccc3c12`: 91.7%. Next, `Cn1cc([N+](=O)[O-])c(C(=O)Nc2sc3c(c2C#N)CCC3)n1`: -10.8%.

Turning to `O=C(COC(=O)/C=C/c1ccc(OC(F)F)cc1)Nc1ccc2[nH]c(=O)[nH]c2c1`, the activity change, negative = inhibition was -21.3%. For the compound `O=C(Nc1nc2cc3c(cc2s1)OCCO3)C1=COCCO1`, the activity change, negative = inhibition was determined as 45.8%. Next, `Cc1cccc(-c2noc(CN(C(=O)C(c3ccccc3)c3ccccc3)C(C)C)n2)c1`: -29.9%. For the compound `CC1=NOC(=O)/C1=C\c1ccc(-c2ccccc2Br)o1`, the activity change, negative = inhibition stood at 35.7%. The result for `COc1ccc(NS(=O)(=O)c2ccc3ccccc3c2)c2ncccc12` reads 293%. Next, `Cc1nc2scc(C)n2c(=O)c1S(=O)(=O)Nc1ccc(N2CCOCC2)c(Cl)c1`: 62.5%; `Nc1nnc(SCC(=O)Nc2ccc(N3CCOCC3)cc2)s1`: 45.8%; `CCOc1cc(/C=C2\C(=O)ON=C2C)ccc1OCc1ccccc1`: -100%. The result for `O=C(Nc1ccc(Cl)cc1)Nc1ccc(N2CCCC2)c(S(=O)(=O)Nc2ccccc2Cl)c1` reads -17.1% [at 16 µM]; that for `COc1ccc(CNC(=O)C(c2ccc(C)cc2)N(Cc2cccs2)C(=O)c2ccc3c(c2)OCCO3)cc1` (configuration not stated), 50%; that for `COc1ccc(CCNC(=O)CCC(=O)N2CCOc3ccc(Cl)cc32)cc1OC`, -107%. With `CCc1ccc(OCCNc2cc(N3CCNC(C)C3)ccc2[N+](=O)[O-])cc1` (configuration not stated), the activity change, negative = inhibition was -83.3%. Next, `O=S(=O)(c1ccc(Cl)cc1)n1ccc2cccnc21`: 6.94%.

Consider `Cc1ccc(C)c(S(=O)(=O)Nc2ccc(-n3cnnn3)cc2)c1`, for which the activity change, negative = inhibition is 276%. Next, `COc1ccc(C(=O)OCC(=O)Nc2ccc3[nH]c(=O)[nH]c3c2)cc1`: 62.5%; `Cc1ccccc1NC(=O)CSc1nc2ccccc2c(=O)n1C`: 10%.

As for `CCCCC[C@H]1CN(Cc2ccc(OC)cc2)C(=O)[C@@H]1CC(=O)NCc1ccccc1`, the activity change, negative = inhibition was found to be 196%. Next, `COc1ccc(N2C(=O)C(CC(=O)Nc3ccccc3)N(Cc3ccc(OC)c(OC)c3)C2=O)cc1` (configuration not stated): 84.7%; `COCCn1c(C)cc(C2=NNC(=NC3CC3)SC2)c1C`: 10%. The result for `Cc1ccc(S(=O)(=O)Nc2cccc3ncccc23)s1` reads -66.7%; that for `Cc1nc(SCC(=O)Nc2nc3ccccc3s2)c(C#N)c(C)c1C`, -8.33%.

As for `COc1ccc(NS(=O)(=O)c2ccc(OC)c(N(C)S(=O)(=O)c3ccc(Cl)cc3)c2)cc1`, the activity change, negative = inhibition is -58.3%. The result for `Cc1ccc(NC(=O)c2cc3ccccc3oc2=O)cc1S(=O)(=O)N(C)C` reads 45.2%. Next, `Cc1cccc(C)c1NC(=O)CN(C)C(=O)c1cc(S(=O)(=O)N(C)C)ccc1N1CCCC1`: 41.7%.

As to `Cc1nc2ncnn2c(C)c1Cc1cccc(F)c1`, the activity change, negative = inhibition was found to be 25%.

Take `Cn1cc(CN(CCO)Cc2cccs2)c(-c2cccc(Cl)c2)n1`: the activity change, negative = inhibition amounted to 16.7%. Next, `COc1ccc(C(=O)Cn2c(C(=O)/C=C/c3ccccc3)nc3ccccc32)cc1`: 170%. On to `O=C(O)c1cccc(COc2ccccc2Cl)c1`, for which the activity change, negative = inhibition is -10%.

Regarding `COc1ccc(OCc2cccc(C(=O)O)c2)cc1`, the activity change, negative = inhibition turned out to be 107%.

Take `Oc1c(C(c2cccs2)N2CCC3(CC2)OCCO3)sc2ncnn12` (configuration not stated): the activity change, negative = inhibition was found to be 151%. As for `CCN1C(=O)[C@H]2[C@@H](c3ccc(-c4ccc(OC)cc4)cc3)N3CCC[C@@]3(C(=O)OC)[C@H]2C1=O`, the activity change, negative = inhibition is -39.3%.

As to `COC(=O)[C@@]12CCCN1[C@H](c1ccc(-c3ccc(OC)cc3)cc1)[C@@H]1C(=O)N(C)C(=O)[C@@H]12`, the activity change, negative = inhibition was 47.2%.

As for `CCCCN1CC(COCc2ccccc2)Oc2cccc(Oc3cc(C)c(C)c(C)c3)c2S1(=O)=O` (configuration not stated), the activity change, negative = inhibition stood at 300%. Next, `CCCCN1CC(COCc2ccccc2)Oc2cccc(Oc3ccc(C)cc3)c2S1(=O)=O` (configuration not stated): 130%. Turning to `COC(=O)c1ccccc1NC(=S)N(Cc1ccc2c(c1)OCO2)Cc1cc2cc(OC)ccc2[nH]c1=O`, the activity change, negative = inhibition was 200%. `O=C1S/C(=C\c2ccc(N3CCOCC3)o2)C(=O)N1Cc1c(F)cccc1Cl`: the activity change, negative = inhibition is 400%.

As to `Cc1cc(C)n(-c2cc(-n3nc(C)cc3C)ncn2)n1`, the activity change, negative = inhibition was determined as 2.38%. The result for `C[C@@H]1CN([C@H](C)CO)C(=O)c2cc(Br)cnc2O[C@H]1CN(C)C(=O)Cc1ccncc1` reads 83.3%; that for `CN1OC[C@@H]2CN[C@H](c3ccc(-c4cc5ccccc5o4)cc3)C[C@@H]21`, -25%. For the compound `CN(CC(=O)Nc1cc(S(=O)(=O)N2CCCC2)ccc1Cl)Cc1ccc2c(c1)OCO2`, the activity change, negative = inhibition came to 87.5%.

Consider `CC(C)(C)OC(=O)NCc1ccc(CNC(=O)c2nc[nH]c2C(=O)NCc2ccc(CNC(=O)OC(C)(C)C)cc2)cc1`, for which the activity change, negative = inhibition came out at 208%.

`Cc1ccc(-n2cc(CNCCCn3ccnc3C)c(-c3ccc(F)cc3)n2)cc1`: the activity change, negative = inhibition was -91.7%. Next, `COC(=O)c1cn(NC(=O)c2cc([N+](=O)[O-])ccc2F)c(=O)c2ccccc12`: 354%; `CC(C)c1ccc(Oc2cccc3c2S(=O)(=O)N(C2CCCC2)CC(COCc2ccccc2)O3)cc1` (configuration not stated): 273%; `Cn1cccc1Cc1nnc(SCC(=O)NCCc2ccccc2)n1-c1ccc(F)cc1`: 275%. In the case of `CCN(CC)S(=O)(=O)c1ccc(N(C)Cc2cccc(OC)c2OC)nc1`, the activity change, negative = inhibition was -40%. In the case of `CCOC(=O)c1ccc(NC(=O)c2nc[nH]c2C(=O)NCCNC(=O)c2[nH]cnc2C(=O)Nc2ccc(C(=O)OCC)cc2)cc1`, the activity change, negative = inhibition is 47.9%. On to `Cc1cccc2c(C(=O)N3CCN(c4ccccn4)CC3)cc(-c3cccc(Br)c3)nc12`, for which the activity change, negative = inhibition is -100%.

Turning to `COc1ccccc1N1CCN(c2ncc(C(=O)N3CCN(c4cccc(Cl)c4)CC3)c3ccccc23)CC1`, the activity change, negative = inhibition amounted to 66.7%.
